Data: PubChem BioAssay (NCI)
Compounds without any hit were thinned out: in the full panel of roughly 83,000, 20% have a hit.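 The endpoint reported here, percent growth, reads 100 for growth as untreated, 0 for no net growth and -100 for all cells dead.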 Unmarked numbers belong to inactive results. Calls of active or inactive are those of the source. How the source made its calls: active means growth percent below 10; inactive means the rest.

Columns and labels:
Test in all cases: NCI-60 one-dose screen, 48 h (100 = growth as untreated, 0 = no growth, -100 = all killed)
Conditions in all cases: 10 µM unless noted
SK-MEL-2 melanoma = system: SK-MEL-2 melanoma
EKVX NSCLC = system: EKVX NSCLC
SN12C renal = system: SN12C renal
UO-31 renal = system: UO-31 renal
TK-10 renal = system: TK-10 renal
ACHN renal = system: ACHN renal
A498 renal = system: A498 renal
CCRF-CEM leukemia = system: CCRF-CEM leukemia
MOLT-4 leukemia = system: MOLT-4 leukemia
SR leukemia = system: SR leukemia

Row | SMILES | growth (SK-MEL-2 melanoma) | growth (EKVX NSCLC) | growth (SN12C renal) | growth (UO-31 renal) | growth (TK-10 renal) | growth (ACHN renal) | growth (A498 renal) | growth (CCRF-CEM leukemia) | growth (MOLT-4 leukemia) | growth (SR leukemia)
1 | Cc1cc(Cl)cc(CN(Cc2ccccc2)Cc2c(O)ccc3ccccc23)c1O | 91% | 99% | 83.5% | 62.2% | 110% | 102% | 76.6% | 99.2% | 104% | 92.9%
2 | COC(=O)/C=C1\SC(=Nc2ccc(F)cc2)N(CCc2c[nH]c3ccccc23)C1=O | 102% | 92.6% | 103% | 81% | 106% | 103% | 110% | 68.2% | 76.4% | 85.5%
3 | CC1(C)[C@@H](O)CC[C@]2(C)[C@H]3CC[C@@H]4[C@H]5[C@H](c6cn(-c7ccccc7)nn6)CC[C@]5(CO)CC[C@@]4(C)[C@]3(C)CC[C@@H]12 | 92.4% | 88% | 90% | 79.9% | 98.4% | 84.4% | 87.6% | 94.4% | 67.7% | 64.7%
4 | COC(=O)/C=C1\SC(=Nc2ccc(C(F)(F)F)cc2)N(CCc2c[nH]c3ccccc23)C1=O | -54.1% (active) | -6.54% (active) | -65.1% (active) | -100% (active) | -33.7% (active) | -100% (active) | -48.5% (active) | 3.88% (active) | -11.4% (active) | -13.7% (active)
5 | CCCn1c2cc(OCc3cn(-c4ccc(Cl)cc4)nn3)ccc2c2ccnc(C)c21 | 87% | 80.1% | 34.2% | 46.4% | 113% | 34.3% | 76.2% | 56.8% | 57.1% | -32.4% (active)
6 | Fc1ccc(N/N=C/c2ccc(-n3cccn3)cc2)cc1 | 103% | 81.3% | 108% | 80.4% | 111% | 91.7% | 119% | 89.5% | 89% | 64.1%
7 | COc1cccc2c1-c1ccccc1C2=O | 34.3% | 40.7% | 53.9% | 47.1% | 66.7% | 50% | 7.69% (active) | 5.55% (active) | 73.9% | 40.4%
8 | CC(C)C1=C[C@@]23CC[C@H]4[C@](C)(COCCC#N)CCC[C@]4(C)[C@H]2C[C@@H]1[C@@H]1[C@H]3[C@@H](OCCC#N)CC[C@@H]1OCCC#N | 24.5% | 17.6% | 32.9% | 24.8% | 37.7% | 25% | 67.7% | 34.3% | 5.36% (active) | 15%
9 | Cc1c(C(=O)Nc2nc3ccccc3[nH]2)cnn1-c1ccccn1 | 105% | 103% | 114% | 104% | 98.3% | 114% | 96.4% | 90.8% | 77.5% | 83.8%
10 | Cc1nc(C)c(C)nc1C | 97.9% | 109% | 101% | 93.4% | 95.7% | 114% | 102% | 89.5% | 99.8% | 108%
11 | CC(C)(C)CC(C)(C)Cc1ccc(OCCOCC[N+](C)(C)Cc2ccccc2)cc1 | 28.4% | 74.7% | 8.79% (active) | 97.1% | 49.4% | 97.4% | 63.8% | 10% | 7.43% (active) | -27.8% (active)
12 | COc1cc(C(C)c2ccc3c(ccn3C)c2)cc(OC)c1OC (stereo not given) | 30.5% | 34.9% | 32.6% | 35.2% | 71.3% | 28.5% | 8.95% (active) | 16.3% | 12.6% | 13.8%
13 | C#CCN1C(=O)c2ccccc2N(CC#C)C12CCN(Cc1cn(CC(=O)Nc3ccccc3C(N)=O)nn1)CC2 | 98.8% | 78.6% | 88.9% | 59.3% | 82.8% | 92.5% | 75.8% | 84.3% | 83.2% | 64.6%
14 | Cc1c(Cl)cccc1NC(=O)c1sc2nc3c(cc2c1N)CN(Cc1ccccc1)CC3 | 31.4% | 55.5% | 59.2% | 58% | 75% | 56.4% | 36.6% | 14.5% | 22.9% | 16.9%
15 | CCCCn1c(=O)c(/C=C/C(=O)/C=C/c2ccc(O)c(OC)c2)cc2ccc(Cl)cc21 | 42.1% | 40.1% | 12.3% | 6.03% (active) | 54.2% | 19.9% | 77.6% | 2.91% (active) | 8.28% (active) | 3.78% (active)
16 | O=C1CCC23OC(C(O)c4ccccc4N12)C1C(Br)=NOC13 (stereo not given) | 108% | 99.7% | 90.7% | 87.2% | 98.5% | 104% | 108% | 103% | 103% | 102%
17 | C=C1C(=O)O[C@H]2[C@H]1CC/C(COC(=O)c1c[nH]c3ccccc13)=C\CC[C@@]1(C)O[C@@H]21 | -41.3% (active) | -73.3% (active) | -46.5% (active) | -97.6% (active) | -87% (active) | -77.8% (active) | -96.3% (active) | -0.836% (active) | -1.78% (active) | -9.87% (active)
18 | CC(C)(C)c1ccc(O)c(Cc2cc(C(C)(C)C)ccc2O)c1 | 80% | 78.5% | 87.5% | 85.7% | 94.2% | 106% | 87.3% | 0.931% (active) | 64.6% | 24.5%
19 | Nc1c(C(=O)Nc2ccccc2)sc2nc3c(cc12)CN(C(=O)OCc1ccccc1)CC3 | 31.8% | 69.6% | 66% | 67.5% | 98.8% | 60.2% | 44.6% | 31.8% | 37.8% | 25.1%
20 | CC(=O)Oc1c2c(nc3c1c1ccccc1n3Cc1ccccc1)-c1ccccc1C2 | 71.4% | 80.8% | 85.8% | 58.2% | 114% | 85.7% | 82% | 91.5% | 72.6% | 86.2%
21 | C=CCn1c(CN2CCN(c3cc4c(cc3F)c(=O)c(C(=O)O)cn4C3CC3)CC2)n[nH]c1=S | 104% | 101% | 104% | 83.7% | 88.9% | 102% | 98.2% | 90.1% | 94.2% | 99.1%
22 | COc1ccc(/C(=N\O)c2cc(C)c(OC)c(C)c2)cc1O | 37.6% | 51.7% | 39.4% | 51.6% | 72% | 31.7% | 6.79% (active) | 7.8% (active) | 13.8% | 10.3%
23 | Cc1cc(Nc2nc(SCc3ccc(C(=O)Nc4ccc(F)cc4N)cc3)nn3cccc23)n[nH]1 | 18.2% | 31% | 29% | 31% | 48.8% | 21.1% | 5.84% (active) | 9.8% (active) | 6.29% (active) | 13.3%
24 | O=C1c2ccccc2C(=O)c2c1oc1c2c(=O)[nH]c2ccccc21 | 76.9% | 27.4% | 70.4% | 60.4% | 97.5% | 65.7% | 104% | 20.7% | 5.55% (active) | 43.8%
25 | O=C(Nc1ccc(S(=O)(=O)NC2CCCCCC2)cc1)C(c1ccccc1)S(=O)(=O)c1ccc(F)cc1 (stereo not given) | -22.9% (active) | 5.65% (active) | 12.6% | -44.2% (active) | 6.92% (active) | 0.641% (active) | -33.2% (active) | 4.59% (active) | 6.98% (active) | -0.97% (active)
26 | O=c1c2ccccc2oc2ccc(OCCCCCCN3CCCCCC3)cc12 | 76.9% | 62.8% | 55% | 41.8% | 66.3% | 65.7% | 70.2% | 43.3% | 6.07% (active) | 1.08% (active)
27 | Cc1c(Cl)cccc1NC(=O)c1sc2nc3c(cc2c1N)COCC3 | 29.4% | 60.3% | 44.1% | 49.2% | 57% | 44.2% | 18.1% | 21.1% | 27.5% | 15.4%
